# Experimental data: PMC7862700, “An all-to-all approach to the identification of sequence-specific readers for epigenetic DNA modifications on cytosine”
# Key:
# Assay in all cases: DAPPL (digital affinity profiling via proximity ligation, sequencing); 10 mM Tris-HCl pH 7.5, 50 mM NaCl, 1 mM DTT, 4% glycerol, room temperature, 30 min; GST-TFs on glutathione beads, 16-mer random dsDNA library, 0.1% formaldehyde crosslink after washing; high values mean tight binding
# FLI1 = target: T1, FLI1 (Homo sapiens, UniProt Q01543 1-452); conditions: protein: recombinant; tags: N-terminal GST; dsDNA, one strand shown
# T1 sequence: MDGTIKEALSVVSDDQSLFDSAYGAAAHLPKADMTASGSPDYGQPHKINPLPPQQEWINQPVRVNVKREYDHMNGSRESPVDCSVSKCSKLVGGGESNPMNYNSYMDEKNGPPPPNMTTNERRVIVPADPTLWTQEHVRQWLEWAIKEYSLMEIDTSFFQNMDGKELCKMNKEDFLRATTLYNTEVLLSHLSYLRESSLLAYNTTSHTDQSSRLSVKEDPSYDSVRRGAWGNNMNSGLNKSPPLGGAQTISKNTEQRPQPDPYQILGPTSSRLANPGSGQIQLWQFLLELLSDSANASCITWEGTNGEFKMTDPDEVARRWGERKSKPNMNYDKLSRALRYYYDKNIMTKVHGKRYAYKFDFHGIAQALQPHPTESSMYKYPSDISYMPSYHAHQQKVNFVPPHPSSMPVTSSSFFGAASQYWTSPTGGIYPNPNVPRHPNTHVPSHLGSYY
# In short: (§1)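 GST fusions of human transcription factors were expressed in yeast and captured with glutathione beads. Once given DNA barcodes and pooled alongside a tag-only sample, they were incubated for 30 min at room temperature with 200 nmole of a random double-stranded 16-mer DNA library in Tris/NaCl/DTT/glycerol buffer, then washed, crosslinked (0.1% formaldehyde), proximity-ligated, PCR-amplified and sequenced on an Illumina NextSeq500. The binding signal of each hexamer is its read frequency for a factor divided by its frequency for the tag-only sample.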
# ELK1 = target: T2, ELK1 (Homo sapiens, UniProt P19419 1-428); conditions: protein: recombinant; tags: N-terminal GST; dsDNA, one strand shown
# T2 sequence: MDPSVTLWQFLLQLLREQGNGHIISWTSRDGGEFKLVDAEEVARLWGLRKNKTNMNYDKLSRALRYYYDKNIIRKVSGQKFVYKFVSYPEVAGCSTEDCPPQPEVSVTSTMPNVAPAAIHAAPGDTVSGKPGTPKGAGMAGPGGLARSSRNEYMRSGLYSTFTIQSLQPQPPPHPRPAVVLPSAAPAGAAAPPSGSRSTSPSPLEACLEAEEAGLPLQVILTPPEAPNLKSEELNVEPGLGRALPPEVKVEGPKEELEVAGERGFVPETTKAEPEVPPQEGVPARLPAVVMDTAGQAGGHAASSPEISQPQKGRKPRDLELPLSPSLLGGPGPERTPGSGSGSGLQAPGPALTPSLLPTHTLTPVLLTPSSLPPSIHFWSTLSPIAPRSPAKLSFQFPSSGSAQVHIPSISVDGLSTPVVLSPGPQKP
# In short: as §1
# GABPA = target: T3, GABPA (Homo sapiens, UniProt Q06546 1-454); conditions: protein: recombinant; tags: N-terminal GST; dsDNA, one strand shown
# T3 sequence: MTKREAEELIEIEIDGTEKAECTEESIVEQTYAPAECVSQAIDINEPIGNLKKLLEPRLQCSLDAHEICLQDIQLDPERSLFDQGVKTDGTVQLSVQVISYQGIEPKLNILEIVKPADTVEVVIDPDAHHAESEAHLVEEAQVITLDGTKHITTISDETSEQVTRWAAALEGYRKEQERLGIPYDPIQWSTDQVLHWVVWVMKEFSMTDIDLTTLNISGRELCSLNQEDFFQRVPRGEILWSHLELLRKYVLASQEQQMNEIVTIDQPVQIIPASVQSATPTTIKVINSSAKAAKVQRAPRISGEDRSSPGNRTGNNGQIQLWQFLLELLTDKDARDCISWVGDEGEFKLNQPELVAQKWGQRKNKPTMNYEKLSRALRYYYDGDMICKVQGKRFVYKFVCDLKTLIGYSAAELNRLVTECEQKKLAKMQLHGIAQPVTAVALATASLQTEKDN
# In short: as §1
# ERG = target: T4, ERG (Homo sapiens, UniProt P11308 1-479); conditions: protein: recombinant; tags: N-terminal GST; dsDNA, one strand shown
# T4 sequence: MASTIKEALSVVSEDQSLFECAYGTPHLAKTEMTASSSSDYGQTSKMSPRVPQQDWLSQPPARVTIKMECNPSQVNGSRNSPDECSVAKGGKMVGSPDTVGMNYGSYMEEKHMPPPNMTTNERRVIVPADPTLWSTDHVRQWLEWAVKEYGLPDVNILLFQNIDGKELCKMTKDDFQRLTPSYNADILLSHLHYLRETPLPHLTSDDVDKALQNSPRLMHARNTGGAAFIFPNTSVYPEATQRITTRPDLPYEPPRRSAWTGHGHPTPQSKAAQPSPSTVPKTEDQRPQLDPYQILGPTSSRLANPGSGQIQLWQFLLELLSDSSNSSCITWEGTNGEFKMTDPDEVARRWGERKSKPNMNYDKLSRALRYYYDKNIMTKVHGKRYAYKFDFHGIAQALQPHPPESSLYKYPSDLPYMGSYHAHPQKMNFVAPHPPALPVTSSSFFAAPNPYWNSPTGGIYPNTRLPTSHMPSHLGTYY
# In short: as §1
# ELF1 = ELF1 (Homo sapiens, UniProt P32519 1-619); conditions: protein: recombinant; tags: N-terminal GST; dsDNA, one strand shown
# In short: as §1
# EHF = target: T5, EHF (Homo sapiens, UniProt Q9NZC4 1-300); conditions: protein: recombinant; tags: N-terminal GST; dsDNA, one strand shown
# T5 sequence: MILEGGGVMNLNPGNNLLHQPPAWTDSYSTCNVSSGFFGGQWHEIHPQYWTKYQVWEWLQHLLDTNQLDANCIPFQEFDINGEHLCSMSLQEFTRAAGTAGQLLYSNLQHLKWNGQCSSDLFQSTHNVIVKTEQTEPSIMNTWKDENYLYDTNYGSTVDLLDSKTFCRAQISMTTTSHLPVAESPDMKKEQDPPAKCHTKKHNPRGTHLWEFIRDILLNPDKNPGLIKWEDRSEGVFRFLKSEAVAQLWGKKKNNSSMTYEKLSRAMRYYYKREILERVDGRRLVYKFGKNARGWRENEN
# In short: as §1
# SPI1 = SPI1 (Homo sapiens, UniProt P17947 1-270); conditions: protein: recombinant; tags: N-terminal GST; dsDNA, one strand shown
# In short: as §1
# SPIB = SPIB (Homo sapiens, UniProt Q01892 1-262); conditions: protein: recombinant; tags: N-terminal GST; dsDNA, one strand shown
# In short: as §1
# ELK3 = target: T6, ELK3 (Homo sapiens, UniProt P41970 1-407); conditions: protein: recombinant; tags: N-terminal GST; dsDNA, one strand shown
# T6 sequence: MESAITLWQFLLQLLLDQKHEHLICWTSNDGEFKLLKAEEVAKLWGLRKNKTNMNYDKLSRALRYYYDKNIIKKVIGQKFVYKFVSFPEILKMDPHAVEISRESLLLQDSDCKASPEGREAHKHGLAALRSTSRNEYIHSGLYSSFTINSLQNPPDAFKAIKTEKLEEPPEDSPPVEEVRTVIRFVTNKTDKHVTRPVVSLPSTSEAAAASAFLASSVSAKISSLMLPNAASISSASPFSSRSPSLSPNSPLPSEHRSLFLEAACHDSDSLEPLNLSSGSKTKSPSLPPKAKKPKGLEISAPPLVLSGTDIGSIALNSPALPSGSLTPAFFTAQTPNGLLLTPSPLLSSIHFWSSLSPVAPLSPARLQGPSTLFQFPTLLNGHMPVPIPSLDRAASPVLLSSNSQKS
# In short: as §1
# FEV = target: T7, FEV (Homo sapiens, UniProt Q99581 1-238); conditions: protein: recombinant; tags: N-terminal GST; dsDNA, one strand shown
# T7 sequence: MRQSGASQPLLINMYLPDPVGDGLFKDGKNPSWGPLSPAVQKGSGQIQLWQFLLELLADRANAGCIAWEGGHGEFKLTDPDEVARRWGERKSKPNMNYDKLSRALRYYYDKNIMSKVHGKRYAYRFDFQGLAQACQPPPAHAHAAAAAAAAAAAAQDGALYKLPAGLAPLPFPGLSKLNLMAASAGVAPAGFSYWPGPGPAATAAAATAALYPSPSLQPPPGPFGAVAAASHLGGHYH
# In short: as §1
# ETV5 = ETV5 (Homo sapiens, UniProt P41161 1-510); conditions: protein: recombinant; tags: N-terminal GST; dsDNA, one strand shown
# In short: as §1
# HSF1 = HSF1 (Homo sapiens, UniProt Q00613 1-529); conditions: protein: recombinant; tags: N-terminal GST; chain copies: 3; dsDNA, one strand shown
# In short: as §1
# SPIC = target: T8, SPIC (Homo sapiens, UniProt Q8N5J4 1-248); conditions: protein: recombinant; tags: N-terminal GST; dsDNA, one strand shown
# T8 sequence: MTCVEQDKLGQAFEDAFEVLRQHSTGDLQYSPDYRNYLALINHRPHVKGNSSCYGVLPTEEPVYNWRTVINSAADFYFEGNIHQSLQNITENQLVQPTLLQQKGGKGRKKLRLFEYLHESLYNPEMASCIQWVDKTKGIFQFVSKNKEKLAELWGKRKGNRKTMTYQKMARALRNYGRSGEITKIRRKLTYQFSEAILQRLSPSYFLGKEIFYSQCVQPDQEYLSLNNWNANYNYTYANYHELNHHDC
# In short: as §1
# ELF4 = ELF4 (Homo sapiens, UniProt Q99607 1-663); conditions: protein: recombinant; tags: N-terminal GST; dsDNA, one strand shown
# In short: as §1
# ELK4 = target: T9, ELK4 (Homo sapiens, UniProt P28324-2 1-405); conditions: protein: recombinant; tags: N-terminal GST; dsDNA, one strand shown
# T9 sequence: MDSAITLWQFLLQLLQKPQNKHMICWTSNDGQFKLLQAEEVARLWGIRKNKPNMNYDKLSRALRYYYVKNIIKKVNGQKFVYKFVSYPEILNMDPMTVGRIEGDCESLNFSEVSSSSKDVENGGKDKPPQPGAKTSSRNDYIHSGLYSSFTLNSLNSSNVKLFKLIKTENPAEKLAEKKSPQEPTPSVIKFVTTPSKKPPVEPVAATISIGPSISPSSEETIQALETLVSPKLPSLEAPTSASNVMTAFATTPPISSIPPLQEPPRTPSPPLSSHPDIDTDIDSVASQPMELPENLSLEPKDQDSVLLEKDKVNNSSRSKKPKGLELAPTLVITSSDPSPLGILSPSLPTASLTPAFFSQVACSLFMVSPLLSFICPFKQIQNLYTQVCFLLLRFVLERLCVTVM
# In short: as §1
# ETV2 = target: T10, ETV2 (Homo sapiens, UniProt O00321 1-342); conditions: protein: recombinant; tags: N-terminal GST; dsDNA, one strand shown
# T10 sequence: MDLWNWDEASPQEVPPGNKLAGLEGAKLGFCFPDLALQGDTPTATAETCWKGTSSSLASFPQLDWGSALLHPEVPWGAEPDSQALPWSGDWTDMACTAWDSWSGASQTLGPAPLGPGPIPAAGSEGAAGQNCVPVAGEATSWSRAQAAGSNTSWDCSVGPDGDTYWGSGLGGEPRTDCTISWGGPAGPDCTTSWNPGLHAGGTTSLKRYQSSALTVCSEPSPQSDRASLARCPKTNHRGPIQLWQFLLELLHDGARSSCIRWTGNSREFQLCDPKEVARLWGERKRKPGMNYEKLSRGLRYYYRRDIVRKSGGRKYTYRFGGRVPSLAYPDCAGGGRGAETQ
# In short: as §1
# ELF3 = target: T11, ELF3 (Homo sapiens, UniProt P78545 1-371); conditions: protein: recombinant; tags: N-terminal GST; dsDNA, one strand shown
# T11 sequence: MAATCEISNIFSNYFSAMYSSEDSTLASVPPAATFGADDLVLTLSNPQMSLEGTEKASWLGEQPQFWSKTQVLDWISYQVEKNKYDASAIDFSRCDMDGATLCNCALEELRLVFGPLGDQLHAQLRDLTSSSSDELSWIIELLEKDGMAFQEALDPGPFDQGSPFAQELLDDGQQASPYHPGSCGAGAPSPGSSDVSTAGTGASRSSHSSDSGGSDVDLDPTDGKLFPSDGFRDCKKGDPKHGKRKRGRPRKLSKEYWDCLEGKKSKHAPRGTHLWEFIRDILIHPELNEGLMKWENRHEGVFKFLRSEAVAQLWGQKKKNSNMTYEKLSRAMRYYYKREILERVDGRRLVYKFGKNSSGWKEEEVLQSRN
# In short: as §1
# CRX = CRX (Homo sapiens, UniProt O43186 1-299); conditions: protein: recombinant; tags: N-terminal GST; dsDNA, one strand shown
# In short: as §1
# ETV1 = ETV1 (Homo sapiens, UniProt P50549 1-477); conditions: protein: recombinant; tags: N-terminal GST; dsDNA, one strand shown
# In short: as §1
# Chain of HSF1 (Q00613 whole entry): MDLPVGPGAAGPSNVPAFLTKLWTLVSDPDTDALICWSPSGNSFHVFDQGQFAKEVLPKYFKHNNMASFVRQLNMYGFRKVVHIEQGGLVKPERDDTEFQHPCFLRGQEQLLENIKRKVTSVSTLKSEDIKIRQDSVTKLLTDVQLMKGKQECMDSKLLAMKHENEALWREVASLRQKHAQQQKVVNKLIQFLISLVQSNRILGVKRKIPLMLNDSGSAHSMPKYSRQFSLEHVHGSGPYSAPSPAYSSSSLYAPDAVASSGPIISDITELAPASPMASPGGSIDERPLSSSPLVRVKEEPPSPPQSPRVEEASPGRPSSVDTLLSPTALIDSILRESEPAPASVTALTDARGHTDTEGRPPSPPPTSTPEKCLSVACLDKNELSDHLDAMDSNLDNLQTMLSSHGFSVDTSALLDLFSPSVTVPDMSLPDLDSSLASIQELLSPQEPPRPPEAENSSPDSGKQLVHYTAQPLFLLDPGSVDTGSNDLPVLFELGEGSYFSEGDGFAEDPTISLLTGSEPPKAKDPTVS
# Chain of CRX (O43186 whole entry): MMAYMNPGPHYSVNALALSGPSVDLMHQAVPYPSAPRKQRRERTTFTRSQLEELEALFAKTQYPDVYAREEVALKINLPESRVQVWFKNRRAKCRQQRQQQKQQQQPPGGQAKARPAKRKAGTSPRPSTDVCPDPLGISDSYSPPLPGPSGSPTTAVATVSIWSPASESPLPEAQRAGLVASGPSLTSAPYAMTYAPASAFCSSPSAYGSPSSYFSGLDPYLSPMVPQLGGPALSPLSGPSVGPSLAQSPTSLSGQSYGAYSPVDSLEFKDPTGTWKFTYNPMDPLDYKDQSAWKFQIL
# Chain of ETV5 (P41161 whole entry): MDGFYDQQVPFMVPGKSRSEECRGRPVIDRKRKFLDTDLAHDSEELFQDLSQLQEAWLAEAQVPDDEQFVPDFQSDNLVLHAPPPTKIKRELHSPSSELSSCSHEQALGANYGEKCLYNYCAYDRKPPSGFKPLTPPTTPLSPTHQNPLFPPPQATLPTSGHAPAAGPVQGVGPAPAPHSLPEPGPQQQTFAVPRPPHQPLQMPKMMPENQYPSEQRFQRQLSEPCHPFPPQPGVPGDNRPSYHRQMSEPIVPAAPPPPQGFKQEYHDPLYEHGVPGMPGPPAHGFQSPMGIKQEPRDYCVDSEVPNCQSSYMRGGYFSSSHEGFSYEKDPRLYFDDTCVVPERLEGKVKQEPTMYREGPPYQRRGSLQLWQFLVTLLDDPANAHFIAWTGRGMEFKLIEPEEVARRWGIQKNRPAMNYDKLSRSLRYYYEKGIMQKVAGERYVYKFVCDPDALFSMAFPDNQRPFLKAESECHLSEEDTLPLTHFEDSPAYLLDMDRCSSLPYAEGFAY
# Chain of ETV1 (P50549 whole entry): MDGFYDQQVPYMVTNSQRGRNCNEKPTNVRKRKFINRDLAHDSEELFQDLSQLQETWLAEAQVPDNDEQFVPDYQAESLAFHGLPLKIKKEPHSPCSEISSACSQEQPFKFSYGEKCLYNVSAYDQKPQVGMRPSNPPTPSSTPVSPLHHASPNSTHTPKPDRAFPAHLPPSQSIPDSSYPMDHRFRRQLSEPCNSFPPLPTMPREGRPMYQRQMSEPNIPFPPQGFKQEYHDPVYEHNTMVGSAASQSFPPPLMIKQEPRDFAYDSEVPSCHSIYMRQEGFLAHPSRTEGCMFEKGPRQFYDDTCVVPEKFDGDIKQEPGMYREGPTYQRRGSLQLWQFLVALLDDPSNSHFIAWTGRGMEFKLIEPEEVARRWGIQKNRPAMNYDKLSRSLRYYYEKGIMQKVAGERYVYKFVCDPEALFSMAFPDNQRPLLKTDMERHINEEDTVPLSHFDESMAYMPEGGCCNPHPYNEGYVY
# Chain of ELF1 (P32519 whole entry): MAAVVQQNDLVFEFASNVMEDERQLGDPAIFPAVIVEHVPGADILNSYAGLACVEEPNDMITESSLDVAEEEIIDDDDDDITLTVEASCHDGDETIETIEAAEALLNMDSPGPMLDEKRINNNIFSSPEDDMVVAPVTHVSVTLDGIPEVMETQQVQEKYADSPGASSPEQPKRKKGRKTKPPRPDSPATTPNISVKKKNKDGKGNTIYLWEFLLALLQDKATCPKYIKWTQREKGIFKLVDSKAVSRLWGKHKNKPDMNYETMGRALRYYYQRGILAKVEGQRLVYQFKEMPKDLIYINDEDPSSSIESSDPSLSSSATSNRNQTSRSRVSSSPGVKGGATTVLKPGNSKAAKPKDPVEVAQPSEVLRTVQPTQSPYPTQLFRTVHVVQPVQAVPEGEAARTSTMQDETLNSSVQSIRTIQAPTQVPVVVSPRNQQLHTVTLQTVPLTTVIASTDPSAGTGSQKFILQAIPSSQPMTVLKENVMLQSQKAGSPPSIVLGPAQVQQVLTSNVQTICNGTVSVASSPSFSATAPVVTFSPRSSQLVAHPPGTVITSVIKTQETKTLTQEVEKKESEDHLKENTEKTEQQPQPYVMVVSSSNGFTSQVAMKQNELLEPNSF
# Chain of ELF4 (Q99607 whole entry): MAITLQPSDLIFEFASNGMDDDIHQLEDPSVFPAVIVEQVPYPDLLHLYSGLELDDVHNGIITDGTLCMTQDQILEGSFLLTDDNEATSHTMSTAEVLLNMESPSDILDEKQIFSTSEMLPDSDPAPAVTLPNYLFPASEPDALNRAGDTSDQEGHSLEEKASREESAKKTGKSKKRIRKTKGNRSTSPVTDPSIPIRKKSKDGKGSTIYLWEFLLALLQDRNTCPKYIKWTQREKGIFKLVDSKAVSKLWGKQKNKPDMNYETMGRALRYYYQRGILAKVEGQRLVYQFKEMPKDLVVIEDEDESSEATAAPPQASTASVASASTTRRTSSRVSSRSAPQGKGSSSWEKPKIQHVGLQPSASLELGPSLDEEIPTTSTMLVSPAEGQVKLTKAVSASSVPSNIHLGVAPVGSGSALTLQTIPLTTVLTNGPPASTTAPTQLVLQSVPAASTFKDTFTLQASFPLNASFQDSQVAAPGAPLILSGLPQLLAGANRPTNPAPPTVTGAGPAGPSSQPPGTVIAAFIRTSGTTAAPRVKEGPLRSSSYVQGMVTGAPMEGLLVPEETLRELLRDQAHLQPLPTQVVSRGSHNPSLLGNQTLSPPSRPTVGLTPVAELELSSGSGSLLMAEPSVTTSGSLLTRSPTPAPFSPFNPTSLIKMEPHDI
# Chain of SPIB (Q01892 whole entry): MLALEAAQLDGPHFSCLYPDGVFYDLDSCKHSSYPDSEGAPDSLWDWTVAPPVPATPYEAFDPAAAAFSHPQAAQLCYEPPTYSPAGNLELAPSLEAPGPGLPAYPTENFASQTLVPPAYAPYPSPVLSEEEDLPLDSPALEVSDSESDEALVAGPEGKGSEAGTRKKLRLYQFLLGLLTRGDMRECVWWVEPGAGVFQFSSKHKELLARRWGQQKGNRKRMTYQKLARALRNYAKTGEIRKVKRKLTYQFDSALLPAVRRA
sequence,measurement,setting,value
AGTACT,binding signal,FLI1,"1.22 fold enrichment (6-mer frequency, TF over GST control)"
same,binding signal,ELK1,"1.41 fold enrichment (6-mer frequency, TF over GST control)"
same,binding signal,GABPA,"1.19 fold enrichment (6-mer frequency, TF over GST control)"
same,binding signal,ERG,"1.25 fold enrichment (6-mer frequency, TF over GST control)"
same,binding signal,ELF1,"1.22 fold enrichment (6-mer frequency, TF over GST control)"
same,binding signal,EHF,"1.27 fold enrichment (6-mer frequency, TF over GST control)"
same,binding signal,SPI1,"1.25 fold enrichment (6-mer frequency, TF over GST control)"
same,binding signal,SPIB,"1.13 fold enrichment (6-mer frequency, TF over GST control)"
same,binding signal,ELK3,"1.44 fold enrichment (6-mer frequency, TF over GST control)"
same,binding signal,FEV,"1.28 fold enrichment (6-mer frequency, TF over GST control)"
same,binding signal,ETV5,"1.19 fold enrichment (6-mer frequency, TF over GST control)"
same,binding signal,HSF1,"1.03 fold enrichment (6-mer frequency, TF over GST control)"
same,binding signal,SPIC,"1.35 fold enrichment (6-mer frequency, TF over GST control)"
same,binding signal,ELF4,"1.19 fold enrichment (6-mer frequency, TF over GST control)"
same,binding signal,ELK4,"1.12 fold enrichment (6-mer frequency, TF over GST control)"
same,binding signal,ETV2,"1.11 fold enrichment (6-mer frequency, TF over GST control)"
same,binding signal,ELF3,"1.29 fold enrichment (6-mer frequency, TF over GST control)"
same,binding signal,CRX,"1.02 fold enrichment (6-mer frequency, TF over GST control)"
same,binding signal,ETV1,"1.19 fold enrichment (6-mer frequency, TF over GST control)"
